Experimental data reported in PubChem BioAssay (Tox21).
Several values for one entry are separate records, joined by “and”; a condition that tells them apart may be missing. Identical values can stand only once. Records with an inconclusive call do not appear. A call without a number means that no potency is given here. A structure can be active in one record and inactive in another. Activity calls are given as the source filed them. Calls follow the shape of the dose curve; as a rule, active = well fitted inhibition curve with a large enough effect in the signal ratio in the repeat runs, with a control signal flat; inconclusive = weak or mixed curves, or effect the other way; inactive = flat fitted curve, though single readings scatter; the % refers to the signal ratio.

What follows are molecules tested against D(2) dopamine receptor (Homo sapiens) (UniProt P14416) (assay: Dopamine D2 receptor (DRD2) small molecule antagonists, cell-based qHTS assay (AID 1963595)). Conditions: HEK293-DRD2 cAMP HTRF antagonist mode; series mostly up to 92.4 µM; activity change, negative = inhibition: at the top concentration.
Sequence of D(2) dopamine receptor (Homo sapiens) (P14416 whole entry, looked up): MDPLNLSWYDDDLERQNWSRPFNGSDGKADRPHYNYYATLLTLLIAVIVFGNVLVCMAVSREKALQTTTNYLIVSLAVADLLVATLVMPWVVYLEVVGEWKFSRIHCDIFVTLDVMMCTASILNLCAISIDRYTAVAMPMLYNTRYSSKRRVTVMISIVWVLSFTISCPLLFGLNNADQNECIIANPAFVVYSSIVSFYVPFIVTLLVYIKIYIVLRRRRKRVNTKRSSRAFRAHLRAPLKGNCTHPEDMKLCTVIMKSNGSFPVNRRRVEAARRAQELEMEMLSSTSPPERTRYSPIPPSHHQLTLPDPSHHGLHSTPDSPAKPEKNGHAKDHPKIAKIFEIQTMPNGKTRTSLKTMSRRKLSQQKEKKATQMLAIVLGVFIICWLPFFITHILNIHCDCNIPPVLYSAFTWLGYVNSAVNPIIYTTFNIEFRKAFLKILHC
Description: National Center for Advancing Translational Sciences [NCATS]
Division of Preclinical Innovation [DPI]
U.S. Environmental Protection Agency [EPA]
National Institutes of Environmental Health Sciences [NIEHS]
National Toxicology Program [NTP]
U.S. Food and Drug Administration [FDA]
DRD2 is the D2 subtype of the dopamine receptor, which is coupled to Gi subtype of G protein-coupled receptor. This G protein-coupled receptor inhibits adenylyl cyclase activity. The DRD2-HEK293 cell line stably expressing D2 dopamine receptor can be used for screening agonists and antagonists of interactions between D2 and its ligands. The Hek293-DRD2 cAMP assay is based on HTRF technology. It measures changes of cAMP accumulation in response to Gi coupled GPCR activation or inhibition.
Tox21 Assay Protocol Summary:
DRD2-Hek293 cells were dispensed at 600 cells/3uL/well in 1536-well white plates using a Multidrop Dispenser. After the assay plates were incubated at a 37 C/5% CO2 incubator for 24 h, 1 uL of Ro20-1724 at final concentration of 0.1 mM was transferred to the assay plate by a Flying Reagent Dispenser. Following Ro20-1724 addition, 23 nL of compound dissolved in DMSO, positive controls or DMSO only was added to the assay plates via Wako pintool station. The assay plates were incubated at room temperature for 10 min. Next, 1 uL of mixture of NKH477 (final concentration at 200 nM) and quinpirole (final concentration at 12 nM) was added into the plates. After the assay plates were incubated at room temperature for an additional 30 min, 2.5 ul/well of cAMP-d2 and 2.5 ul/well of anti-cAMP-cryptate were added respectively into the assay plates using a Flying Reagent Dispenser. The plates were incubated at room temperature for 1 h. The fluorescence intensity in the plates was measured at 340 nm excitation and 665 & 620 nm emission by an Envision plate reader.
Potency is read from the fitted curve at half-maximal effect.

Compound | Potency | activity change, negative = inhibition
c1ccc(-c2cccc(-c3ccccc3)c2)cc1 | inactive | –
Nc1ccc(-c2ccc(N)c(N)c2)cc1N | inactive | –
CCCCC(CC)COC(=O)c1c(Br)c(Br)c(Br)c(Br)c1C(=O)OCC(CC)CCCC (stereo not given) | – | 6.17% [at 42.5 µM] (inactive)
CCCC[n+]1ccc(C)cc1 | inactive and 60.8 µM (active) | –
C=CCc1ccc2c(c1)OCO2 | inactive | –
Cc1cccc(C)c1NC(=O)CN1CCCC1=O | inactive | –
Clc1cccc(Cl)c1Cl | inactive | –
CC(C)N(C(=O)SCC(Cl)=C(Cl)Cl)C(C)C | inactive | –
C(CCOCC1CO1)COCC1CO1 (stereo not given) | – | 4.59% (inactive)
O=P1(N(CCCl)CCCl)NCCCO1 (stereo not given) | inactive | –
O=C(Cl)CCl | – | -5.1% (inactive)
Cl[C@H]1OCCO[C@@H]1Cl | inactive | –
CNC(=O)O/N=C/C(C)(C)SC | inactive | –
O=C(CCN1CC1)OCC(CO)(COC(=O)CCN1CC1)COC(=O)CCN1CC1 | – | -12.2% (inactive)
Cc1ccccc1[N+](=O)[O-] | – | -0.159% (inactive)
O=[N+]([O-])/N=C1\NCCN1Cc1ccc(Cl)nc1 | inactive | –
CC1(C)C(C=C(Cl)Cl)C1C(=O)OC(C#N)c1ccc(F)c(Oc2ccccc2)c1 (stereo not given) | – | 2.81% (inactive)
CCC(=O)OC1(c2ccccc2)CCN(C)CC1 | – | -4.98% (inactive)
CC(=O)C(Cl)Cl | – | 1.18% (inactive)
CN=C=S | – | -12.1% (inactive)

Compound | Potency | activity change, negative = inhibition
ClC(Cl)c1ccccc1 | inactive | –
CC(=O)C1CCOC1=O (stereo not given) | inactive | –
Cc1ccc(OP(=O)(Oc2ccc(C)cc2)Oc2ccc(C)cc2)cc1 | inactive | –
NC(=O)O | – | 2.98% (inactive)
CCCOC(=O)c1ccccc1C(=O)OCCC | inactive | –
O=C(O)C(Cl)(Cl)Br | – | -0.528% (inactive)
O=P1(NCCCl)OCCCN1CCCl (stereo not given) | inactive | –
O=[N+]([O-])c1ccccc1 | inactive | –
CCCCCCCCCc1ccc(O)cc1 | inactive | –
CCN(C)N=O | – | 2.06% (inactive)
O=C([O-])c1ccccn1.O=C([O-])c1ccccn1.O=C([O-])c1ccccn1.[Cr+3] | – | -7.66% (inactive)
CCOP(=S)(OCC)SCSc1cc(Cl)ccc1Cl | – | 0.954% (inactive)
CC(C)=CC1C(C(=O)OCN2C(=O)C3=C(CCCC3)C2=O)C1(C)C (stereo not given) | – | 0.473% (inactive)
Nc1cc(Cl)cc(Cl)c1 | inactive | –
Cc1cc(Cl)ccc1N | inactive | –
ClC1=C(Cl)[C@]2(Cl)[C@@H]3[C@@H](Cl)[C@@H](Cl)C[C@@H]3[C@@]1(Cl)C2(Cl)Cl | – | -0.0114% (inactive)
CCCCCCCCCCCC(=O)O | inactive | –
O=Cc1ccco1 | inactive | –
C=CC(=O)NC(C)(C)CC(C)=O | – | 6.44% (inactive)
CCCCCC[n+]1ccccc1 | inactive | –
